From PubChem BioAssay (EPA / NIEHS)
Inconclusive results are not listed. Activity calls are given as the source filed them. Rule for the calls: active = hit-call score of the fitted dose curve at least 0.9, where 1 is the maximum; inconclusive = response in the unintended direction; inactive = score below 0.9.

Test: CCTE_Deisenroth_AIME_384WELL_CTox_Inactive: Cytotoxicity Assessment (CTOX) in CCTE's 384-well Estrogen Receptor Transactivation Assay without AIME metabolic competence (metabolism negative), Deisenroth Lab (AID 2284039);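 note: cell viability via live-cell protease substrate cleaved to fluorescent probe; loss of fluorescence signal means loss of viability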
How it was run: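 VM7Luc4E2 human breast cells received conditioned medium from a 2 h incubation of chemical with alginate-water microspheres (no S9), then were exposed 24 h. Viability was read as protease-substrate cleavage to a fluorescent probe; loss of signal was fitted bidirectionally over 0.002–200 uM.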
With `COc1ccccc1N=Nc1c(S(=O)(=O)O)cc2cc(S(=O)(=O)O)cc(NC(C)=O)c2c1O` the AC50 was 42.9 µM (active).
In the case of `CCOC(=O)C1OC1c1ccccc1` (stereo not drawn), the outcome is reported as “inactive”.
With `CCCCCCCCC=CCCCCCCCC1=NCCN1CCO` the outcome was “inactive”.
For `CC(C)CC(C)CC(O)CC(C)C` (stereo not drawn), the outcome was “inactive”.
For `CN1C(=O)c2ccccc2C1=O`, the outcome was “inactive”.
For `O=P(O)(O)O`, the outcome was “inactive”.
With `CCCCCCC(C)(C)S` the outcome was “inactive”.
For `Nc1ccc(N)c2c1C(=O)c1ccccc1C2=O`, the AC50 was 28.9 µM (active).
With `CCCCC(CC)COC(=O)c1ccc(O)cc1` (stereo not drawn) the AC50 was 61.6 µM (active).
In the case of `O=C(O)c1ccc(O)cc1`, the outcome is reported as “inactive”.
In the case of `CCCCCCCCSCCO`, the outcome is reported as “inactive”.
For `O=[N+]([O-])c1ccc(O)cc1C(F)(F)F`, the AC50 was 34.9 µM (active).
With `O=C(CC(=O)c1ccccc1)c1ccccc1` the outcome was “inactive”.
For `COCCOCCOCCO`, the outcome was “inactive”.
In the case of `Nc1ccc2cc(S(=O)(=O)O)cc(O)c2c1N=Nc1ccccc1C(F)(F)F`, the AC50 is reported as 38.2 µM (active).
With `Nc1ccccc1[N+](=O)[O-]` the outcome was “inactive”.
In the case of `CC(C)CCCCCCc1ccc(OCCOCCO)cc1`, the outcome is reported as “inactive”.
For `Clc1ccc(C(c2ccccc2Cl)C(Cl)Cl)cc1` (stereo not drawn), the AC50 was 152 µM (active).
For `O=C1OC(=O)c2c(Cl)c(Cl)c(Cl)c(Cl)c21`, the outcome was “inactive”.
In the case of `Oc1ccc2cc(SSc3ccc4cc(O)ccc4c3)ccc2c1`, the outcome is reported as “inactive”.
For `C=CC(C)(O)CCC=C(C)C` (stereo not drawn), the outcome was “inactive”.
In the case of `CCCCCCCCCCCC(=O)OCC(O)CO` (stereo not drawn), the outcome is reported as “inactive”.
With `C=C(C)[C@@H]1CC=C(C)C(=O)C1` the outcome was “inactive”.
